In PubChem BioAssay (Tox21):
Inconclusive results are not listed. Active and inactive are the calls of the source. Unless noted, the call rests on the fitted dose curve; in most records, active means well fitted curve in the direction sought with a large enough effect in the repeat runs; inconclusive means weak or mixed curves; inactive means no such curve, though single readings can be large; an effect the other way counts as inactive or inconclusive.

Legend:
[1] = qHTS assay for small molecule agonists of the antioxidant response element (ARE) signaling pathway (AID 743202; active means well fitted activation curve with a large enough effect in the signal ratio in the repeat runs, not every such curve was filed as active; the % refers to the signal ratio)
Summary of the method: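 Compounds delivered in DMSO to ARE-bla HepG2 cells (2,000 cells/well, pre-incubated 5 h) and left 16 h at 37 C. LiveBLAzer B/G FRET substrate then added for 2 h at RT before fluorescence reading.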

[2] = qHTS assay for small molecule agonists of the antioxidant response element (ARE) signaling pathway - cell viability counter screen (AID 743203; calls by dose curve; further: nearly all actives have a fitted effect of over 55% in size; further: potency means the concentration at half of the fitted maximal effect)
Summary of the method: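 Following 16 hrs of compound treatment at 37C, HepG2 cells with an ARE-controlled beta-lactamase gene were lysed with CellTiter-Glo. Luminescence was read after 30 min at room temperature.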

[3] = qHTS assay for small molecule activators of the heat shock response signaling pathway - cell viability counter screen (AID 743209); further: nearly all actives have a fitted effect of over 50% in size
Summary of the method: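 Readout: CellTiter-Glo luminescence, 30 min at room temperature. System: HSE-bla HeLa cells, 1500/well, plated overnight. Treatment: compounds in DMSO, 5 h at 37 C.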

[4] = qHTS assay for small molecule activators of the heat shock response signaling pathway (AID 743210; active means well fitted activation curve with a large enough effect in the signal ratio in the repeat runs, with a control signal flat, not every such curve was filed as active; the % refers to the signal ratio;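 further: HeLa cells with beta-lactamase reporter driven by heat shock elements; series mostly up to about 63 µM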)
Summary of the method: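 Reporter gene assay: HeLa cells stably bearing an HSE-bla construct, compound treatment 5 h at 37 C, LiveBLAzer substrate 2.5 h at RT, fluorescence intensity.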

[5] = qHTS assay to identify small molecule agonists of the peroxisome proliferator-activated receptor delta (PPARd) signaling pathway - cell viability counter screen (AID 743211); further: nearly all actives have a fitted effect of over 55% in size; further: potency means the concentration at half of the fitted maximal effect
Summary of the method: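 Multiplexed format: after the 2 h room-temperature LiveBLAzer B/G FRET step, CellTiter-Glo was added to the same wells. Luminescence after 30 min gave cell viability; compound exposure was 17 h at 37C.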

[6] = target: Peroxisome proliferator-activated receptor delta (Homo sapiens) (UniProt Q03181); assay: qHTS assay to identify small molecule agonists of the peroxisome proliferator-activated receptor delta (PPARd) signaling pathway (AID 743212; calls by dose curve)
Summary of the method: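 A PPARd-bla HEK293H line with beta-lactamase under an Upstream Activator Sequence is treated with compounds at 37 C. Substrate loading for 2 h at room temperature precedes the fluorescence measurement.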

[7] = qHTS assay to identify small molecule antagonists of the peroxisome proliferator-activated receptor delta (PPARd) signaling pathway - cell viability counter screen (AID 743213); further: nearly all actives have a fitted effect of over 50% in size; further: potency means the concentration at half of the fitted maximal effect
Summary of the method: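 PPARd-bla HEK293H cells were treated with compounds plus agonist L165041 (300 nM final) for 17 h at 37 C. Viability was then read in the same wells by CellTiter-Glo luminescence after 30 min at room temperature.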

[8] = target: Bile acid receptor (Homo sapiens) (UniProt Q96RI1); assay: qHTS assay to identify small molecule antagonists of the farnesoid-X-receptor (FXR) signaling pathway (AID 743217; active means well fitted inhibition curve with a large enough effect in the signal ratio in the repeat runs, not every such curve was filed as active; the % refers to the signal ratio)
Summary of the method: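 GeneBLAzer FXR-UAS-bla HEK 293T, CDCA-stimulated (50 uM final). Compound treatment 16 h, 37 °C. Detection: beta-lactamase cleavage of B/G FRET substrate, fluorescence.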

[9] = qHTS assay to identify small molecule agonists of the farnesoid-X-receptor (FXR) signaling pathway - cell viability counter screen (AID 743218); further: nearly all actives have a fitted effect of over 45% in size; further: potency means the concentration at half of the fitted maximal effect
Summary of the method: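 Parallel cytotoxicity test: compound-treated (16 h, 37 C) HEK 293T FXR-bla reporter cells were lysed with CellTiter-Glo and luminescence recorded.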

[10] = target: Bile acid receptor (Homo sapiens) (UniProt Q96RI1); assay: qHTS assay to identify small molecule agonists of the farnesoid-X-receptor (FXR) signaling pathway (AID 743220; active means well fitted activation curve with a large enough effect in the signal ratio in the repeat runs, not every such curve was filed as active; the % refers to the signal ratio)
Summary of the method: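 Beta-lactamase reporter under UAS control in GeneBLAzer FXR HEK 293T cells (5000/well) measured with LiveBLAzer FRET substrate after 2 h at room temperature. Compound exposure lasted 16 h at 37C.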

[11] = qHTS assay to identify small molecule antagonists of the farnesoid-X-receptor (FXR) signaling pathway - cell viability counter screen (AID 743221; active means well fitted cell-killing curve with a large enough effect in the repeat runs, not every such curve was filed as active; further: nearly all actives have a fitted effect of over 50% in size; further: potency means the concentration at half of the fitted maximal effect)
Summary of the method: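 CellTiter-Glo, 30 min RT, luminescence; same wells as the LiveBLAzer FRET read. Cells: FXR-UAS-bla HEK 293T. Treatment: compound with chenodeoxycholic acid 50 uM final, 16 h at 37 C.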

[12] = target: Vitamin D3 receptor (Homo sapiens) (UniProt P11473); assay: qHTS assay to identify small molecule agonists of the vitamin D receptor (VDR) signaling pathway (AID 743222; calls by dose curve)
Summary of the method: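 In VDR-bla cells, compound-induced beta-lactamase expression is quantified by FRET substrate fluorescence. Treatment lasts 16 h at 37C; substrate develops 2 h at room temperature.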

[13] = target: Vitamin D3 receptor (Homo sapiens) (UniProt P11473); assay: qHTS assay to identify small molecule antagonists of the vitamin D receptor (VDR) signaling pathway (AID 743223; active means well fitted inhibition curve with a large enough effect in the signal ratio in the repeat runs, not every such curve was filed as active; the % refers to the signal ratio)
Summary of the method: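 After VDR-bla cells are plated and left 4 h at 37C, DMSO-dissolved compounds and 3 nM (final) calcitriol agonist are added. Incubation continues 16 h at 37C; FRET beta-lactamase substrate then develops 2 h at room temperature.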

[14] = target: Peroxisome proliferator-activated receptor gamma (Homo sapiens) (UniProt P37231); assay: qHTS assay to identify small molecule antagonists of the peroxisome proliferator-activated receptor gamma (PPARg) signaling pathway (AID 743191; calls by dose curve; further: nearly all actives have a fitted effect of over 30% in size; further: potency means the concentration at half of the fitted maximal effect)
Summary of the method: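 GeneBLAzer PPARg UAS-bla HEK293H cells carrying a UAS-driven beta-lactamase reporter were plated at 3000 cells/well, preincubated 5 h at 37C, then given compound for 17 h at 37C; LiveBLAzer B/G FRET substrate was read after 1 h at room temperature.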

[15] = qHTS assay to identify small molecule antagonists of the peroxisome proliferator-activated receptor gamma (PPARg) signaling pathway - cell viability counter screen (AID 743194); further: nearly all actives have a fitted effect of over 55% in size; further: potency means the concentration at half of the fitted maximal effect
Summary of the method: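 PPARg-UAS-bla HEK293H cells were plated, rested 5 h at 37 C, then treated with compounds plus rosiglitazone (50 nM final) for 17 h at 37 C; viability was then read by CellTiter-Glo luminescence after 30 min at room temperature.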

[16] = target: Peroxisome proliferator-activated receptor delta (Homo sapiens) (UniProt Q03181); assay: qHTS assay to identify small molecule antagonists of the peroxisome proliferator-activated receptor delta (PPARd) signaling pathway (AID 743215; active means well fitted inhibition curve with a large enough effect in the signal ratio in the repeat runs, not every such curve was filed as active; the % refers to the signal ratio;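 further: cells stimulated with agonist L165041 at 300 nM final during compound exposure; series mostly up to about 62 µM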)
Summary of the method: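 HEK293H UAS-bla, PPARd; agonist L165041 300 nM final with cpd in DMSO; 37 C 17 h; FRET substrate, RT 2 h; fluorescence intensity.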

[17] = qHTS assay to identify small molecule that activate the aryl hydrocarbon receptor (AhR) signaling pathway - cell viability counter screen (AID 743086); further: nearly all actives have a fitted effect of over 45% in size; further: potency means the concentration at half of the fitted maximal effect
Summary of the method: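 HepG2-AhR-luc (HG2L7.5c1) cells, 4000/well, were preincubated 5 h at 37C, exposed to compound in qHTS format for 24 hr at 37C, then given CellTiter-Fluor for 30 min; viability was read as fluorescence in the reporter wells.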

Measured: Potency

Chain of Vitamin D3 receptor (Homo sapiens) (P11473 whole entry, looked up): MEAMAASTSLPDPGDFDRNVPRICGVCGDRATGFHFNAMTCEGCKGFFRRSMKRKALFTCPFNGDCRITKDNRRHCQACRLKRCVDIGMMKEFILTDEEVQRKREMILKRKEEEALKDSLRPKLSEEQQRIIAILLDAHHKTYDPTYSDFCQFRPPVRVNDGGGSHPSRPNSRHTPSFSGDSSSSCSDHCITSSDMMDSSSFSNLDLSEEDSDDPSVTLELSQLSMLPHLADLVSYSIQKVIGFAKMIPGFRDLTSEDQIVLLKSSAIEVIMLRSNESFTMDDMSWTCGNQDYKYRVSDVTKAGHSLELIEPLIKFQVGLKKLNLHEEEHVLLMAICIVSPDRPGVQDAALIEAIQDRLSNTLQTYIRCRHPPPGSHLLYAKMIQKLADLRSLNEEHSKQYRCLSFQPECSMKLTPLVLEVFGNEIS
Chain of Peroxisome proliferator-activated receptor gamma (Homo sapiens) (P37231 whole entry, looked up): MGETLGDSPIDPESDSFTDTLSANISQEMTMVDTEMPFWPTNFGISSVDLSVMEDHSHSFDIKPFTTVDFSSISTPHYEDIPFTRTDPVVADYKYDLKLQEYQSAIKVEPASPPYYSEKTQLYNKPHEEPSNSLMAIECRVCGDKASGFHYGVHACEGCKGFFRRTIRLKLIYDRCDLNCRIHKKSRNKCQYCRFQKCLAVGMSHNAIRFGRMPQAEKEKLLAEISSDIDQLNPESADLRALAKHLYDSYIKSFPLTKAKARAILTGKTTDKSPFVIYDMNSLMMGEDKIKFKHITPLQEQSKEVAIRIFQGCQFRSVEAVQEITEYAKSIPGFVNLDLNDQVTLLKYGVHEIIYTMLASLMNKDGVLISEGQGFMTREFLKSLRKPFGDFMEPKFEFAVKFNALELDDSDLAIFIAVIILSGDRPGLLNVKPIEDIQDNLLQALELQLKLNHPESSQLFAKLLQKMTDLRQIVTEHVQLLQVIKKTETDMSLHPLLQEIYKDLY
Chain of Peroxisome proliferator-activated receptor delta (Homo sapiens) (Q03181 whole entry, looked up): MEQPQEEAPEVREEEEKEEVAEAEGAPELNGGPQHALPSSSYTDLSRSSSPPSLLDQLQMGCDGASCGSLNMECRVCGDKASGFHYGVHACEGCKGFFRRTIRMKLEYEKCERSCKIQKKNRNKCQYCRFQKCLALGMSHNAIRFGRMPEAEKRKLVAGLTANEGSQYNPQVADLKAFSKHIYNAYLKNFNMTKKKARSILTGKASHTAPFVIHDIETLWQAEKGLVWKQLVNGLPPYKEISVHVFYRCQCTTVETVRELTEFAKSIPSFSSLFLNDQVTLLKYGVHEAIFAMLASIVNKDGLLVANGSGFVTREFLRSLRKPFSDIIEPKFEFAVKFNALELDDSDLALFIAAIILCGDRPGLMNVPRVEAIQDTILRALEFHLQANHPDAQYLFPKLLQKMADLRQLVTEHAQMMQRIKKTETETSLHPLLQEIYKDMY
Chain of Bile acid receptor (Homo sapiens) (Q96RI1 whole entry, looked up): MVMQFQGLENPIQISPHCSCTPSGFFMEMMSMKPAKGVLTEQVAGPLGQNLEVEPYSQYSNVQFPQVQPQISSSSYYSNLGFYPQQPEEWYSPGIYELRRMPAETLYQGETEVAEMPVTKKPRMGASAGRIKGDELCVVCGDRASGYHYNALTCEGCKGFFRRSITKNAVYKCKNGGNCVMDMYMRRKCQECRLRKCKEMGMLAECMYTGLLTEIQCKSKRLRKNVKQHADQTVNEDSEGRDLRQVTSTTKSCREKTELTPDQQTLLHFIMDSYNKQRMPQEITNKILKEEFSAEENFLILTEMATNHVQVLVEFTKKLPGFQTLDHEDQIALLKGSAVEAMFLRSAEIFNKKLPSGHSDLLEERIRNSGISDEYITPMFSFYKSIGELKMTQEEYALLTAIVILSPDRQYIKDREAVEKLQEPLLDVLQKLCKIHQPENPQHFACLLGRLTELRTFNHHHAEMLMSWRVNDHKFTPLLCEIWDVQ

CCCCC
inactive: [1] | [2] | [3] | [4] | [5] | [6] | [7] | [8] | [9] | [10] | [11] | [12] | [13]

COCCCN1CCC(NC(=O)c2cc(Cl)c(N)c3c2OCC3)CC1
inactive: [14] | [15] | [1] | [2] | [3] | [4] | [7] | [12] | [13]

CC(C)Cc1ccc(C(C)C(=O)OCc2ccccn2)cc1 (stereo not given)
inactive: [14] | [15] | [1] | [2] | [3] | [4] | [7] | [16] | [8] | [9] | [10] | [11] | [12] | [13]

O=C(NCC1CN(c2ccc(N3CCOCC3=O)cc2)C(=O)O1)c1ccc(Cl)s1 (stereo not given)
inactive: [15] | [1] | [2] | [3] | [4] | [5] | [16] | [11] | [12] | [13]

CCCCCCOC(=O)NC(=N)c1ccc(NCc2nc3cc(C(=O)N(CCC(=O)OCC)c4ccccn4)ccc3n2C)cc1
active: [14] 29.8 µM | [15] 13.3 µM | [2] 26.6 µM | [5] 21.1 µM | [7] 23.7 µM | [9] 26.6 µM
inactive: [4] | [10] | [13]

O[C@@H](COc1cccc2ncccc12)CN1CCN(C2c3ccccc3[C@@H]3[C@H](c4ccccc42)C3(F)F)CC1 (stereo not given in full)
active: [15] 13.3 µM | [2] 15 µM | [5] 9.44 µM | [7] 23.7 µM | [9] 15 µM | [11] 21.1 µM
inactive: [3] | [6]

COc1cc2nc(N3CCN(C(=O)C4COc5ccccc5O4)CC3)nc(N)c2cc1OC (stereo not given)
active: [2] 29.8 µM
inactive: [17] | [15] | [1] | [3] | [4] | [7] | [10] | [12] | [13]

COc1ccc2cccc(CCNC(C)=O)c2c1
inactive: [14] | [15] | [1] | [2] | [3] | [4] | [5] | [7] | [13]

Cc1ccc(C(C)OC(=O)C2(C)CCC(C(=O)O)C2(C)C)cc1 (stereo not given)
inactive: [15] | [1] | [2] | [3] | [4] | [6] | [9] | [11] | [12]

CCOC(=O)C(O)c1ccccc1 (stereo not given)
inactive: [14] | [15] | [1] | [2] | [3] | [4] | [5] | [7] | [9] | [11] | [13]

CC(C)(O)c1ccc(CNC(=O)c2cccnc2Oc2ccc(F)cc2)cc1
inactive: [17] | [15] | [2] | [3] | [4] | [5] | [7] | [9] | [11]

CCc1cc(C2=C(C(=O)O)N(c3ccccc3C(F)(F)F)S(=O)(=O)c3ccccc32)cc2c1OCO2
inactive: [15] | [3] | [4] | [5] | [16] | [11]
active: [17] 21.4 µM | [2] 6.04 µM

CC1=CCCC(C)(C)C12CCC(C)O2 (stereo not given)
inactive: [15] | [2] | [3] | [4] | [7] | [8] | [10]

CCC(C)(C)CC
active: [7] 51.3 µM
inactive: [17] | [15] | [1] | [2] | [3] | [13]

O=C(O)c1nc(Cl)c(Cl)c(Cl)c1Cl
inactive: [17] | [15] | [2] | [3] | [4] | [5] | [16] | [9] | [11]

CN(C)CCOC(c1ccccc1)c1ccc(Br)cc1 (stereo not given)
inactive: [2] | [3] | [4] | [6] | [8] | [10] | [12] | [13]

O=C(O)C1(C(=O)O)CCC1.[NH2-].[NH2-].[Pt+2]
inactive: [14] | [15] | [3] | [4] | [5] | [6] | [16] | [8] | [9] | [10]

COc1cc2nc(Cl)nc(N)c2cc1OC
inactive: [15] | [2] | [3] | [4] | [5] | [7] | [9] | [11] | [12] | [13]

CCCCCCc1ccc(-c2ccc(C#N)cc2)cc1
inactive: [17] | [15] | [1] | [3] | [4] | [5] | [6] | [7] | [8] | [10] | [11]

COc1cc2c(cc1OC)C(C(C(=O)N(CCc1ccc(OC)c(OC)c1OC)CCc1ccc(OC)c(OC)c1OC)c1ccccc1)=NCC2 (stereo not given)
inactive: [15] | [1] | [2] | [3] | [4] | [5] | [7] | [11] | [13]

CCOC(=O)C(=O)CCc1ccccc1
inactive: [14] | [1] | [2] | [3] | [4] | [5] | [6] | [7] | [16] | [9] | [11]

Cc1ccccc1S(=O)(=O)O
inactive: [17] | [15] | [1] | [3] | [4] | [5] | [7] | [9] | [11]
